# Measurements published in the supplement of paper PMC10681739.
# Molecular target: T1, ETS1 (UniProt P14921)
# T1 sequence: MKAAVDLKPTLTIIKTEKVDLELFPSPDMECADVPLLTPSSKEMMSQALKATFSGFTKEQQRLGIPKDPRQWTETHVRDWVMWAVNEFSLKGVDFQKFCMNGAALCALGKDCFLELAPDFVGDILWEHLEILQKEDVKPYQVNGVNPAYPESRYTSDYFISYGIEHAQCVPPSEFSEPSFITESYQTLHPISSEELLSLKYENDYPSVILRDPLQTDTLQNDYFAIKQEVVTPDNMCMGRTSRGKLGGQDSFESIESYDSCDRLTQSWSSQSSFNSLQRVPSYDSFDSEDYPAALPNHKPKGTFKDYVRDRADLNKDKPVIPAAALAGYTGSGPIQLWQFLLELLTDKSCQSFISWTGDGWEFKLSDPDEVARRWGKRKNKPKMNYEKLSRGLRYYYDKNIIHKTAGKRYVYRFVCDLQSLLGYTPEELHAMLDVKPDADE
# Assay: ETS1 binding intensity (PBM fluorescence) in presence of RUNX1, normalised to ETS1-only experiment (arbitrary fluorescence units); higher = stronger binding
# Details: ETS1 concentration 1 nM; RUNX1 concentration 25 nM
row,Sequence,ETS1 binding intensity
1,GTGAATGAGGGGGAAGGAAGTGGTTTGGAAAAATAC,2790
2,ACATTCTTCCGGTTGGACCTCCGCGGTCAGCGCTGT,1710
3,TTTCACTTCCGGCATGTTTTTCACCCACAGGGATAT,3980
4,CAGGGCACCTCCTACTTCCCCCCGCAGATAACTACC,1010
5,GGTAAAGCAACAGGATGTGGGTGTCTGACTTACAAT,6760
6,CCGGGTAGGATCCGGTTGCCTTTCTGCGGTGGAGGA,798
7,CTCAGGAATGCGGAAGTGCTCTGTGGGCACCCACCA,5950
8,TGGGGCCCGGAAGCGCTGGCGCCTTGCGGCCAGAAG,3180
9,GAAAACTAAGCAGGATGTGGTCTCGGCTGGAGCCTG,5380
10,ACACCGGAAGCCCAACAGCATGCCGAGTAACCACCC,1170
11,CCCTGCCATTTCCTGCCCAATACCGCGTATGCAACT,1700
12,CACCGACCGGAAGGGCCCCAAGGATCCCCGCAGCAG,2710
13,GGAACAGGAAAAGCCTCCGGCAGCCCCTGCGGGCGG,941
14,GGCCGACGGGAAGTGTAGTCCGGCCTGCGGTCCGGG,1910
15,GTCTTACTTCCTGTCCCCGCCCACCGCGACTGTCTT,3520
16,CTGTTTCCTGCCTTTGCTGTCTGTGACCGCATCAGT,1490
17,GAGCGCCCACTTCCTGTTTACCACCCAGCCTCTTCG,5330
18,AATGCCGGATATTGGTTCTGGTAAGCCACAAAAAAG,4090
19,AATCCACCGGAAACACTTAGACGCCGCAACCCCAGT,5740
20,GTGGCTATGGGAAGTGGGGTGCGGTTTCTGCCGGGG,3070
21,GCTTCTGAGGAAGTGCGTTCTGTGGGTAGGTGGAGT,1000
